Records with an inconclusive call do not appear. The source made the active and inactive calls.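 How the source made its calls, unless noted: active means normalized viability below 100% at a tested concentration; inactive means the rest.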
Assays:
[1] = growth inhibition of DIPG glioma cells, dose response, cell-based, SU-DIPG-XVII, MIPE5.0, CellTiter-Glo, qHTS (AID 1347060; cut-off not given, nearly all actives have AC50 up to about 26 µM;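 further: cells exposed to compound for 48 hours before viability readout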); conditions: SU-DIPG-XVII viability, CellTiter-Glo ATP luminescence
[2] = growth inhibition of DIPG glioma cells, dose response, cell-based, JHH-DIPG-1, MIPE4.0, CellTiter-Glo, qHTS (AID 1347062; cut-off not given, nearly all actives have AC50 up to about 27 µM); conditions: JHH-DIPG-1 viability, CellTiter-Glo ATP luminescence
[3] = viability loss in pontine glioma line – cell-based, SU-DIPG-XXV, MIPE5.0, CellTiter-Glo, qHTS, dose response (AID 1347065; cut-off not given, nearly all actives have AC50 up to about 26 µM;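 further: cells exposed to compound for 48 hours before ATP readout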); conditions: CellTiter-Glo ATP luminescence
[4] = SU-DIPG-XXV glioma cell viability, MIPE5.0 library, qHTS (AID 1347068; cut-off not given, nearly all actives have IC50 up to about 30 µM)
[5] = sensitizers of A549 cells to miR-34 induction, primary screen, imaging, A549 dox-inducible miR-34, nuclei and caspase counts (AID 1347080;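 active means compounds whose cell count with miR-34 switched on is under 0.7 times the count with it off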); conditions: A549 miR-34 inducible, Hoechst nuclei count, 48 h
[6] = modifiers of HSF1 nuclear foci, imaging, Selleck Cancer Library (AID 1347162; in the data active means plate-normalised HSF1 focus index below about 0.46); conditions: human cells, at 10 µM; SSMD: measured here: HSF1 foci SSMD mean; cell count: measured here: cell number; plate-normalised HSF1 focus index: stronger effect = lower value
[7] = survival rescue of mitochondrial mutant cells in low glucose, primary screen, MELAS cybrids, Rieske KO mouse fibroblasts, CellTiter-Glo (AID 1508586;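 active means mean z-score across replicates of 1.96 or higher in either the MELAS or the Rieske mutant cell line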;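 further: z relative to plate mean and SD of compound and empty wells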)
[8] = ovarian cancer cell viability with rucaparib, profiling panel, oncology-focused library, rucaparib conditional (AID 1508598); conditions: patient-derived ovarian cancer cells, CellTiter-Glo viability, 144 h, stronger effect = lower value

CC1(C)CNc2cc(NC(=O)c3cccnc3NCc3ccncc3)ccc21
AC50 [1]: 20.9 µM (active)
outcome [2]: inactive
AC50 [3]: 16.6 µM (active)
outcome [4]: inactive
fold change ([5]; stronger effect = lower value, cell number ratio, induced over uninduced): 0.978 (inactive)
fold change ([5]; measured here: relative caspase fold change +Dox/-Dox): 0.926
cell count ([5]; measured here: total cells with miR-34 induction, stronger effect = lower value): 7470
cell count ([5]; measured here: total cells without miR-34 induction): 7630
SSMD [6]: 2.51
cell count [6]: 7450
plate-normalised HSF1 focus index [6]: 1.16 (inactive)
z-score ([7]; MELAS cybrid survival, CellTiter-Glo 48 h, stronger effect = higher value): -0.604 (inactive)
z-score ([7]; Rieske KO mouse fibroblast survival, CellTiter-Glo 72 h): 0.896
viability ([8]; at 0.000305 µM, OCI-C5x cells, with rucaparib 10 µM, 100% = cells with rucaparib alone): 121% (inactive)
viability ([8]; at 0.000305 µM, OCI-C5x cells, without rucaparib): 126% (inactive)
viability ([8]; at 0.000305 µM, OCI-P5x cells, with rucaparib 20 µM, 100% = cells with rucaparib alone): 128% (inactive)
viability ([8]; at 0.000305 µM, OCI-P5x cells, without rucaparib): 103% (inactive)
viability ([8]; at 0.00122 µM, OCI-C5x cells, with rucaparib 10 µM, 100% = cells with rucaparib alone): 114% (inactive)
viability ([8]; at 0.00122 µM, OCI-C5x cells, without rucaparib): 128% (inactive)
viability ([8]; at 0.00122 µM, OCI-P5x cells, with rucaparib 20 µM, 100% = cells with rucaparib alone): 134% (inactive)
viability ([8]; at 0.00122 µM, OCI-P5x cells, without rucaparib): 102% (inactive)
viability ([8]; at 0.00488 µM, OCI-C5x cells, with rucaparib 10 µM, 100% = cells with rucaparib alone): 112% (inactive)
viability ([8]; at 0.00488 µM, OCI-C5x cells, without rucaparib): 122% (inactive)
viability ([8]; at 0.00488 µM, OCI-P5x cells, with rucaparib 20 µM, 100% = cells with rucaparib alone): 135% (inactive)
viability ([8]; at 0.00488 µM, OCI-P5x cells, without rucaparib): 104% (inactive)
viability ([8]; at 0.0195 µM, OCI-C5x cells, with rucaparib 10 µM, 100% = cells with rucaparib alone): 121% (inactive)
viability ([8]; at 0.0195 µM, OCI-C5x cells, without rucaparib): 128% (inactive)
viability ([8]; at 0.0195 µM, OCI-P5x cells, with rucaparib 20 µM, 100% = cells with rucaparib alone): 140% (inactive)
viability ([8]; at 0.0195 µM, OCI-P5x cells, without rucaparib): 105% (inactive)
viability ([8]; at 0.0781 µM, OCI-C5x cells, with rucaparib 10 µM, 100% = cells with rucaparib alone): 119% (inactive)
viability ([8]; at 0.0781 µM, OCI-C5x cells, without rucaparib): 141% (inactive)
viability ([8]; at 0.0781 µM, OCI-P5x cells, with rucaparib 20 µM, 100% = cells with rucaparib alone): 138% (inactive)
viability ([8]; at 0.0781 µM, OCI-P5x cells, without rucaparib): 108% (inactive)
viability ([8]; at 0.313 µM, OCI-C5x cells, with rucaparib 10 µM, 100% = cells with rucaparib alone): 122% (inactive)
viability ([8]; at 0.313 µM, OCI-C5x cells, without rucaparib): 126% (inactive)
viability ([8]; at 0.313 µM, OCI-P5x cells, with rucaparib 20 µM, 100% = cells with rucaparib alone): 142% (inactive)
viability ([8]; at 0.313 µM, OCI-P5x cells, without rucaparib): 107% (inactive)
viability ([8]; at 1.25 µM, OCI-C5x cells, with rucaparib 10 µM, 100% = cells with rucaparib alone): 135% (inactive)
viability ([8]; at 1.25 µM, OCI-C5x cells, without rucaparib): 146% (inactive)
viability ([8]; at 1.25 µM, OCI-P5x cells, with rucaparib 20 µM, 100% = cells with rucaparib alone): 145% (inactive)
viability ([8]; at 1.25 µM, OCI-P5x cells, without rucaparib): 98.9% (active)
viability ([8]; at 5 µM, OCI-C5x cells, with rucaparib 10 µM, 100% = cells with rucaparib alone): 137% (inactive)
viability ([8]; at 5 µM, OCI-C5x cells, without rucaparib): 148% (inactive)
viability ([8]; at 5 µM, OCI-P5x cells, with rucaparib 20 µM, 100% = cells with rucaparib alone): 131% (inactive)
viability ([8]; at 5 µM, OCI-P5x cells, without rucaparib): 94.6% (active)

— PubChem BioAssay
